Assay outcomes (PubChem BioAssay)
In the library only some 15% were active in any assay of this set; here they are far more common.
12-LOX inh: inhibitors of human 12S-lipoxygenase ALOX12 | 580,000 compounds, 1.1% hits | AID 1671190 | purified 12hLO, xylenol orange hydroperoxide absorbance | Potency, µM (doses to about 108 µM), inactives show at the highest dose activity change, negative = inhibition, most hits filed as inhibitors | P18054
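Purified human 12hLO at 150 nM in 25 mM Hepes, 0.01% Triton X-100, pH 7.0, preincubated 15 min at room temperature with compound. Reaction started with 40 uM arachidonic acid, 30 min at room temperature. Hydroperoxide measured by Fe-xylenol orange, 573/405 nm absorbance ratio.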
VP16 counter: inhibits Gal4-VP16 luciferase reporter, ROR gamma counter-screen; Potency, µM (series often up to 53.6 µM), inactives show at the top dose activity, negative = inhibition, usual class: inhibitors; 310,000 compounds, 3.5% hits; Drosophila S2 Gal4-VP16 UAS-luciferase, luminescence, 20 h;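 also: Gal4-VP16 expression switched on by copper sulfate through the metallothionein promoter; nearly all actives have a fitted effect of over 50% in size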
TDP1 cell CPT: DT40-hTDP1 cell growth loss with CPT. chicken DT40 Tdp1-/-;hTDP1 cells + 20 nM CPT, ATP luminescence, 48 h. Potency, µM (series often up to 46.2 µM), inactives show at the top dose activity change, negative = growth inhibition, actives largely listed as inhibitors. 420,000 compounds, 12% hits; also: nearly all actives have a fitted effect of over 55% in size
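Cell growth measured by CellTiter-Glo luminescence after a minimum 48 h, 37 C compound exposure with 20 nM CPT in Tdp1-knockout DT40 cells stably expressing hTDP1, seeded 400/well; qHTS titration format.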
ELG1 repair inh: ELG1-dependent DNA repair inhibition | HEK293T ELG1-luciferase reporter, luminescence, 16 h; DNA damage induced by 5-fluorouridine | Potency, µM (series often up to 46.1 µM), without a hit: at the highest dose activity change, negative = inhibition, hits mostly inhibitors | 330,000 compounds, 2.3% hits | AID 504467; also: nearly all actives have a fitted effect of over 55% in size
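Overnight (16 hr) co-exposure of 2,000 cells/well to 5-fluorouridine and compound at 37 °C preceded detection. Luciferase was quantified via ONE-Glo luminescence; loss of signal denotes inhibition.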
RORg inh: inhibitors of mouse ROR gamma transcriptional activity; Drosophila S2 Gal4-RORgamma UAS-luciferase reporter, 20 h; Potency, µM (highest dose often 53.6 µM), for the others: at the highest dose activity change, negative = inhibition, usual class: inhibitors; 310,000 compounds, 5.4% hits; also: nearly all actives have a fitted effect of over 60% in size
Target sequence (P51450 whole entry, looked up, the tested form may be a part): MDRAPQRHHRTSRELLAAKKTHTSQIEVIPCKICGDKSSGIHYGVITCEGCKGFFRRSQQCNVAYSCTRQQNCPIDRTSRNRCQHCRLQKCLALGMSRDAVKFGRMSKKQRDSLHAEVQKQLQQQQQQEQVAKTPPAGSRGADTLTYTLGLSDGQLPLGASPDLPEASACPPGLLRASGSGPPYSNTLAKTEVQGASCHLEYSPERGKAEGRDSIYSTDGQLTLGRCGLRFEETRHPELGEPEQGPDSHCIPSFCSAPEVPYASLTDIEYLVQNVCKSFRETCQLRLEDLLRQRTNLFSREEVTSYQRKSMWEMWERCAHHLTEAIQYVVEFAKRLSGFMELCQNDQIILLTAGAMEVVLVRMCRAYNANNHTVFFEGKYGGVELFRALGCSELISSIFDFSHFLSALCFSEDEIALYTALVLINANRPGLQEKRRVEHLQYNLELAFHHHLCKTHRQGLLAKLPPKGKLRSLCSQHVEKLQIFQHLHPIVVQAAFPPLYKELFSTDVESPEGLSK
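In this cell-based reporter format, copper sulfate (700 uM final) drives Gal4–ROR gamma fusion expression from a metallothionein promoter in Drosophila Schneider cells; compounds preincubated 1 hr, reporter read after 20 hr at ambient temperature.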
TDP1 cell noCPT: qHTS for Inhibitors of human tyrosyl-DNA phosphodiesterase 1 (TDP1): qHTS in cells in absence of CPT | AID 686978, 2013 | 420,000 compounds, 15% hits | Potency, µM (highest dose often 46.2 µM), inactives show at the highest dose activity change, negative = growth inhibition, hits mostly inhibitors | DT40 Tdp1-/- hTDP1 cells, no CPT, ATP luminescence, 48 h; also: nearly all actives have a fitted effect of over 55% in size
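Chicken DT40 Tdp1-/- cells complemented with human TDP1, screened without camptothecin (DMSO vehicle only), 400 cells/well. Compounds pin-transferred, cells incubated at 37 °C for at least 48 hr. Growth read as ATP-dependent luminescence (CellTiter-Glo, 30 min at RT).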
Numbers without * were called inactive; i = inactive; ? = inconclusive; · = not tested or not shown; [ ] = dose if it differs, or a comment. Calls follow the shape of the dose curve; as a rule, active = well fitted curve in the direction sought with a large enough effect; inconclusive = small, poorly fitted or top-dose-only effect, or another doubt; inactive = no such curve, though single readings can be large; an effect the other way counts as inactive or inconclusive. % is scaled to controls: 0 for no effect and ±100 for the full control effect; potency is read from the fitted curve at half-maximal effect.

SMILES	12-LOX inh	VP16 counter	TDP1 cell CPT	ELG1 repair inh	RORg inh	TDP1 cell noCPT
CC1CCc2cc(F)ccc2N1C(=O)CCC(=O)O (centres undefined)	0.9%	1.1%[0.365 µM]	-4.7%	18.0%	-21.9%	-3.6%
O=C(Nc1cc(S(=O)(=O)N2CCOCC2)ccc1-n1cncn1)c1ccc(Cl)cc1	-0.6%	-1.9%	?	-10.8%	18.7%	29.1µM*
Clc1ccccc1/C=C/c1ccnc2ccccc12	-27.7%	18.9%	?	?	-2.8%	?
O=C(c1cccn1-c1nnc(N2CCCC2)s1)N1CCN(c2ccc(F)cc2)CC1	-2.7%	·	16.4µM*	·	·	18.4µM*
CC(=O)Nc1ccc(NC(=O)CSCc2nc3ccccc3c(=O)[nH]2)cc1	9.3%	·	·	·	·	·
COc1cccc2c1OC[C@@H](CO)[C@H]2N(C)C(=O)Nc1ccccc1	19.4%	-4.2%	-5.1%	-2.0%	1.7%	-0.3%
COc1ccc(-c2nc(N)n(C(=O)c3ccc(Cl)cc3)n2)cc1	-8.0%	·	·	·	·	·
COc1ccc(-c2c(-c3ccccc3)n(C)c3ccccc23)cc1	-6.5%	·	3.9%	4.9%	·	-18.9%
CCN1CCN(Cc2ccc(NC(=O)c3ccc(C)c(/C=C/c4cnc(Nc5cc(N6CCNCC6)nc(C)n5)cn4)c3)cc2C(F)(F)F)CC1	·	?	3.26µM*	3.9%	?	14.6µM*
c1ccc(N2CCN(Cc3ccnc4ccccc34)CC2)cc1	0.0%	·	25.9µM*	?	20.3%[0.365 µM]	20.6µM*
CCSc1nc2nn(-c3ccccc3)c(=O)c-2c2n1CCCCC2	0.0%	-7.7%	?	-5.0%	-4.1%	?
CN(C(=O)c1ccccc1C(=O)OCC(=O)c1ccc(F)c(F)c1)C1CCCCC1	-4.9%	·	?	10.1%	·	25.9µM*
CC(=O)Nc1sc(N/N=C\c2ccccc2F)nc1-c1cccs1	-15.5%	?	-23.8%	?	?	-26.3%
CN(CCc1ccccn1)[C@@H]1[C@H](O)[C@H](CO)O[C@@H]1CNC(=O)Nc1ccc(F)cc1F	63.1%	·	·	·	·	·
Cc1cc(NC(=O)CS(=O)(=O)c2cn(Cc3cccc(Cl)c3)c3ccccc23)no1	-0.3%	·	25.9µM*	·	·	20.6µM*
Cc1ccc(Cc2c(-c3ccc(Cl)cc3)nc3cc(C)c(Br)c(C)n23)cc1	8.91µM*	·	?	·	·	-13.8%
COc1ccc2c(c1)CCc1cnoc1-2	10.7%	·	-17.6%	·	·	-21.9%
O=C(CSc1ncc(-c2ccccc2)o1)Nc1cccc(F)c1	-4.6%	·	·	·	·	·
Cc1cccc2sc(NNC(=O)c3ccc(S(=O)(=O)N4CCc5ccccc5C4)cc3)nc12	?	?	2.59µM*	-20.6%	-32.4%	2.31µM*
Cc1ccc(C(=O)c2ccccc2C(=O)OCC(=O)N2CC(C)CC(C)C2)cc1 (centres undefined)	374.6%	·	?	18.3µM*	·	?
CCC(=O)NC(=S)Nc1ccc(S(=O)(=O)NC(C)=O)cc1	-1.6%	-2.6%	-4.5%	13.9%	-8.6%	-16.9%
Cc1sc2ncn3cnnc3c2c1C	9.2%	-8.7%	-14.0%	?	7.8%	-4.7%
COc1ccccc1C(=O)N1CCC2(CC(C(C)C)=NO2)C1 (centres undefined)	5.4%[6.33 µM]	·	·	·	·	·
Oc1ccc(NCc2cccc(OCc3ccccc3)c2)cc1	i	?	14.6µM*	-8.9%	11.2µM*	20.6µM*
Cc1ccc(C)c(NC(CNS(=O)(=O)c2ccccc2)c2ccccc2)c1 (centres undefined)	27.8%	·	·	·	·	·
SMILES	12-LOX inh	VP16 counter	TDP1 cell CPT	ELG1 repair inh	RORg inh	TDP1 cell noCPT
O=C(CCc1c[nH]c2ccccc12)NC1CCCc2c1[nH]c1ccc(F)cc21 (centres undefined)	-8.2%	·	·	·	·	·
COc1ccccc1-c1c(C)nn2c(N3CCOCC3)cc(C)nc12	0.0%	-2.7%	-1.0%	0.0%	40.9%	18.9%
COc1ccc(C(=O)CN2CCN(c3ccc(F)cc3)CC2)cc1OC	1.1%	-2.2%	-25.6%	4.0%	-9.6%	-9.8%
CCOC(=O)c1ccc(Nc2ccc(-c3ccc(OC)c(OC)c3)nn2)cc1	-28.5%	?	?	0.0%	-19.2%	4.61µM*
CC(C)n1c(/C=C/c2ccccc2)nc2ccccc21	-15.6%	15.8µM*	-6.1%	?	12.6µM*	?
C=CCN1C(=O)C(CC(=O)Nc2ccccc2)S/C1=N/c1nccs1 (centres undefined)	0.0%	2.6%	-8.8%	3.5%	2.3%	-12.4%
Cc1cc(C)c(C)c(S(=O)(=O)N2CCN(C(=O)CCc3ncc(-c4ccc(F)cc4)o3)CC2)c1C	32.9%	·	·	·	·	·
CCCCN1C(=O)C(CC(=O)NC(c2ccccc2)c2ccccc2)CC(C(=O)N(C(C)C)C(C)C)=C1C (centres undefined)	-16.7%	·	23.1µM*	·	·	20.6µM*
CC1=C(C(=O)N(C)C)CC(CC(=O)NC(c2ccccc2)c2ccccc2)C(=O)N1Cc1ccc(C(C)(C)C)cc1 (centres undefined)	0.0%	·	?	·	·	23.1µM*
Cc1cc(/C=C/c2ccnc3ccccc23)ccc1N	·	·	8.91µM*	·	·	20µM*
O=C(NCc1cccc(C(F)(F)F)c1)C1CC2Cn3c(nc4ccccc43)C2N1Cc1ccccc1 (centres undefined)	?	·	-90.1%	·	·	13µM*
Cc1ccc(C)c(N2CCN(C(=O)c3ccc4c(c3)N(Cc3ccc(F)cc3)C(=O)c3ccccc3S4=O)CC2)c1 (centres undefined)	-27.7%	·	18.4µM*	·	·	10.3µM*
CCc1ccc(-c2nc(SCc3cc(=O)n4nc(C)sc4n3)n[nH]2)cc1	3.2%	·	·	·	·	·
COc1ccccc1CN1CN(S(=O)(=O)c2ccccc2)c2nc3ccccc3nc21	-0.2%	17.4%	14.6µM*	17.7%	18.2%	?
COc1cccc(-c2nn(C)c3sc(C(=O)NCCCN(C)Cc4ccccc4)cc23)c1	0.0%	-1.9%	?	-17.8%	-26.6%	16.4µM*
Cc1nc2ccn(Cc3ccco3)c(=O)c2cc1C(=O)N1CCN(c2ccccc2F)CC1	-21.1%	·	?	·	·	?
Cn1c(N)c(C(=O)Nc2ccc(-c3ccccc3)cc2)sc1=S	-11.5%	-2.3%	23.1µM*	-30.4%	2.6%	20.6µM*
COc1ccc(Cc2nnc(SC(C)c3nc4ccccc4c(=O)[nH]3)o2)cc1 (centres undefined)	-12.5%	·	·	·	·	·
COc1cc2ccnc(Cc3cccc(OC)c3OC)c2cc1OC	-22.6%	?	?	-17.8%	?	13µM*
CNC(=O)c1cc2c(-c3ccccc3)nn(C)c2s1	-6.6%	?	?	7.7%	?	20.6µM*
CS(=O)(=O)N1CCCCCCNC(=O)[C@@H]2CCC[C@@H]21	25.5%	·	·	·	·	·
Cn1nc(-c2ccc(Cl)cc2)c2cc(C(=O)N3CCCC3)sc21	0.0%	-2.2%	18.4µM*	?	-31.3%	23.1µM*
COC(=O)c1ccc(C(=O)OC)c(NC(=O)CSc2cccc[n+]2[O-])c1	-17.3%	3.55µM*	0.92µM*	?	5.01µM*	0.731µM*
Nc1sc(-c2ccccc2)cc1C(=O)NCCc1c[nH]c2ccccc12	-2.4%	·	16.4µM*	·	·	14.6µM*
